The values that follow come from PubChem BioAssay (EPA / NIEHS).

Assay [1] can be described thus: CCTE_Deisenroth_AIME_384WELL_CTox_Active: Cytotoxicity Assessment (CTOX) in CCTE's 384-well Estrogen Receptor Transactivation Assay with AIME metabolic competence (metabolism positive), Deisenroth Lab (AID 2284037).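 Also: chemicals first conditioned 2 h by alginate-bound induced rat liver S9 before cells; activity means signal loss indicating cell death.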 The essentials: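 VM7Luc4E2 breast cells received medium pre-incubated 2 h with chemical over alginate microspheres holding induced male Sprague Dawley rat liver S9; viability read 24 h later by protease-substrate fluorescence. Loss of signal, bidirectional fit, 0.002–200 uM.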

Assay [2] is described as follows: CCTE_Deisenroth_AIME_384WELL_CTox_Inactive: Cytotoxicity Assessment (CTOX) in CCTE's 384-well Estrogen Receptor Transactivation Assay without AIME metabolic competence (metabolism negative), Deisenroth Lab (AID 2284039).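 Also: cell viability via live-cell protease substrate cleaved to fluorescent probe; cells exposed 24 h to medium preincubated 2 h with alginate-water beads without S9.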 In outline:
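Fluorescence from a live-cell protease substrate, read after 24 h in VM7Luc4E2 cells, indicated viability. Test medium came from a 2 h AIME step without hepatic S9 (alginate-water microspheres); concentrations spanned 0.002 - 200 uM, single technical replicate per run.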

In the next assay the test system is TTR (gene 7276). Description: CCTE_GLTED_hTTR_0.125uM: CCTE's human Transthyretin (hTTR) Inhibition Assay, with 0.125uM TTR, Great Lakes Toxicology and Ecology Division (GLTED) Lab (AID 2284431; active = hit-call score of the fitted dose curve at least 0.9, where 1 is the maximum; inactive = score below 0.9;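 also: hits lower the fluorescence signal relative to DMSO baseline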). In outline:
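TTR 0.125uM + test chemical, 2 h; ANSA probe displacement; ex 380/em 475 fluorescence; signal loss vs DMSO control.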

The target in assay [3] is Nucleoli Translocation, AR (gene 367) (UniProt P10275). Nature of the assay: UPITT_HCI_U2OS_AR_TIF2_Nucleoli_Agonist: University of Pittsburgh U2OS Androgen Receptor-Transcriptional Intermediary Factor 2 (AR-TIF2) Agonism High Content Imaging Assay for Nucleoli Translocation (AID 2283998). In outline:
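RFP-AR / GFP-TIF2 cells; cpds diluted in serum-free medium; single-point screen 20 uM final (0.2% DMSO), actives confirmed in triplicate; conc-response 0.195–50 uM final (0.5% DMSO). Readout: nucleolar red fluorescence, positive direction vs DMSO.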

In assay [4] the target is Ratio of Nucleoli Translocation and Cytoplasm, AR (gene 367) (UniProt P10275). Description: UPITT_HCI_U2OS_AR_TIF2_Nucleoli_Cytoplasm_Ratio_Antagonist: University of Pittsburgh U2OS Androgen Receptor-Transcriptional Intermediary Factor 2 (AR-TIF2) Antagonism High Content Imaging Assay for Ratio of Nucleoli Translocation and Cytoplasm (AID 2283999).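 Also: antagonists lower the DHT-driven ratio of nucleolar to cytoplasmic red signal.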 In outline:
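Read-out is the ratio of nucleolar to cytoplasmic AR-RFP fluorescence, imaged by high-content microscopy in U2OS cells coexpressing TIF2-GFP. Single-point 20 uM screen, triplicate confirmation, then 0.195–50 uM dose response; activity referenced to DHT baseline.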

Assay [5] has the same target. Nature of the assay: UPITT_HCI_U2OS_AR_TIF2_Nucleoli_Cytoplasm_Ratio_Agonist: University of Pittsburgh U2OS Androgen Receptor-Transcriptional Intermediary Factor 2 (AR-TIF2) Agonism High Content Imaging Assay for Ratio of Nucleoli Translocation and Cytoplasm (AID 2284000).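 Also: hits raise the red nucleolar to cytoplasm ratio above vehicle.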 The essentials: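 Primary screen at 20 uM final (0.2% DMSO), then triplicate confirmation and dose-response from 0.195 to 50 uM final (0.5% DMSO). Cells: U2OS with AR-RFP and TIF2-GFP. Endpoint is the nucleoli/cytoplasm red-fluorescence ratio, gain-of-signal vs DMSO.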

Assay [6] concerns the target Cytochrome P450 2C19 (Homo sapiens) (UniProt P33261). Nature of the assay: NVS_ADME_hCYP2C19: NovaScreen (NVS) CYP450-related Enzyme Activity (ADME) Assay for human CYP2C19 (AID 2283113).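 As to AC50: potency for inhibition seen as loss of fluorescent signal.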 The essentials: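 Recombinant insect-cell-expressed enzyme, fluorescent substrate, 1 h after chemical addition, fluorescence intensity. Baseline = acetonitrile vehicle; activity scored as signal loss. Primary HTS single concentration 10 uM, duplicate; actives retested in concentration series.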

Assay [7] addresses Androgen Receptor/SRC-1 Co-activator, AR (gene 367) (UniProt P10275). Description: OT_AR_ARSRC1_0960: Odyssey Thera (OT) 16-hour HEK293T Protein-Complementation Assay for Androgen Receptor/SRC-1 Co-activator (AID 2283353).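 Also: actives raise the signal above DMSO so potency reflects increased AR and SRC-1 complex.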 In outline: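 Readout: 488 nm nuclear-to-cytoplasmic fluorescence ratio from imaging of at least 400 cells per image, 16 h post-dose. Reporter is Venus YFP complementation between AR and SRC-1 fusions, stably expressed in HEK293T; activity scored upward relative to DMSO.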

The target is the same in assay [8]. Description: OT_AR_ARSRC1_0480: Odyssey Thera (OT) 8-hour HEK293T Protein-Complementation Assay for Androgen Receptor/SRC-1 Co-activator (AID 2283354).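 Also: hits raise the complementation signal above DMSO so AC50 marks enhancers.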 The essentials: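 After 8 h dosing, stably expressing HEK293T cells with split-Venus AR/SRC-1 fusions were imaged (488, 635nm). The 488nm N/C ratio per image gave the endpoint, analysed in the positive direction against DMSO.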

The target of assay [9] is human Dopamine Transporter (DAT), SLC6A3 (gene 6531) (UniProt Q01959). Description: NVS_TR_hDAT: NovaScreen (NVS) Transporter Assay for human Dopamine Transporter (DAT) (AID 2283374).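 Also: activity means loss of bound radioligand signal relative to DMSO.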 The essentials:
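Extracted human SLC6A3 protein incubated 1 h with radioligand and test chemical; bound fraction separated on filters and counted. Single 25 uM duplicate screen preceded concentration-response follow-up; positive and negative controls on every plate.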

Assay [10] has as its target Agonist Androgen Response Element (ARE), AR (gene 367) (UniProt P10275). Nature of the assay: OT_AR_ARELUC_AG_1440: Odyssey Thera (OT) 24-hour CHO-K1 Luciferase Assay for Agonist Androgen Response Element (ARE) (AID 2283379). The essentials: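 Luminescence increase above DMSO, read after a 24 h compound treatment of CHO-K1 cells expressing an androgen response element luciferase reporter, gives the single primary endpoint; concentration-response fitting used the positive direction.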

The target of another assay is AR (gene 367) (UniProt P10275). Nature of the assay: ACEA_AR_antagonist_80hr: ACEA Biosciences xCELLigence Real-Time Cell Analysis on Androgen Receptor Antagonism for Proliferation (AID 2283787).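 Also: 22Rv1 human prostate cancer cells with growth followed by electrical impedance; hits lower the impedance growth signal relative to DMSO.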 In outline:
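Using 22Rv1 cells held in assay medium, we dosed compounds (100 uM maximum final, 1:4 serial, eight points, 0.5% DMSO at top) and recorded cell-electrode impedance; the 80 hr timepoint was analyzed against DMSO.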

A short description of assay [11]: CCTE_Shafer_MEA_acute_spike_number: CCTE's Neural Acute Assay for Total Number of Spikes, Shafer Lab (AID 2284008; active = hit-call score of the fitted dose curve at least 0.9, where 1 is the maximum; inactive = score below 0.9;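 as to AC50: curve fitted for decrease in spike count so AC50 reflects inhibitors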). The essentials:
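Rat cortical cultures, DIV 13/15, 37 C. 40 min baseline rec, cpd 0.03-40 uM, 40 min post-dose rec. Band-pass 300-5000 Hz, spike threshold 8x rms; % change in spike count per well, DMSO neg ctrl, loss-of-signal fit.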

In assay [12] the target is Estrogen receptor (Homo sapiens) (UniProt P03372). Nature of the assay: OT_ER_ERaERa_1440: Odyssey Thera (OT) 24-hour HEK293T Protein-Complementation Assay for Estrogen Receptor-alpha/-alpha Homodimer (AID 2283349).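 Also: hits raise fluorescence above DMSO for agonists and antagonists alike.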 In outline:
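Stably transfected HEK293T; ERα LBD homodimer PCA. 24 h dosing, fluorescence intensity read, gain-of-signal vs DMSO.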

The target is the same in assay [13]. Description: OT_ER_ERaERa_0480: Odyssey Thera (OT) 8-hour HEK293T Protein-Complementation Assay for Estrogen Receptor-alpha/-alpha Homodimer (AID 2283351).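 Also: rise in fluorescence from reassembled reporter fragments on ERα LBD homodimer in nucleus or whole cell.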 The essentials: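 Read-out: fluorescence intensity rise relative to DMSO, nuclear for agonists, nuclear plus cytoplasmic for antagonists. Construct is the ERα LBD (aa 310-547) homodimer fragment-complementation pair, stably expressed in HEK293T; exposure 8 h.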

Assay [14] has as its target Estrogen receptor (Homo sapiens) + Estrogen receptor beta (Homo sapiens) (UniProt P03372+Q92731). Nature of the assay: OT_ER_ERaERb_1440: Odyssey Thera (OT) 24-hour HEK293T Protein-Complementation Assay for Estrogen Receptor-alpha/-beta Homodimer (AID 2283356).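 Also: heteromer of ER alpha and ER beta binding domains; hits raise reporter fluorescence and both agonists and antagonists give an increase.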 In outline:
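Readout: mean fluorescence intensity in nucleus (agonists) or nucleus plus cytoplasm (antagonists), read by laser scanning cytometer after 24 h compound exposure of HEK293T cells carrying ERα/ERβ LBD fragment-complementation constructs; DMSO baseline.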

The target of assay [15] is Estrogen receptor (Homo sapiens) (UniProt P03372). Nature of the assay: OT_ERa_GFPERaERE_0480: Odyssey Thera (OT) 8-hour HeLa Transcription Induction Assay for Estrogen Receptor (AID 2283381; active = hit-call score of the fitted dose curve at least 0.9, where 1 is the maximum; inactive = score below 0.9). The essentials: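 GFP-ERE reporter, HeLa, 8 h exposure. Readout: fluorescence microscopy, high-content image analysis. Fit direction positive vs DMSO negative control.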
For assay [16] the target is unchanged. Description: OT_ERa_GFPERaERE_0120: Odyssey Thera (OT) 2-hour HeLa Transcription Induction Assay for Estrogen Receptor (AID 2283382). The essentials:
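Fluorescence microscopy read-out: inducible fluorescent protein reporter in HeLa cells, imaged 2 h post-dose. Signal increase over DMSO negative control fitted as single primary endpoint via high content image analysis.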

Assay [17] concerns the target bovine Estrogen Receptor (ER), ESR1 (gene 407238) (UniProt P49884). Description: NVS_NR_bER: NovaScreen (NVS) Nuclear Receptor Binding Assay for bovine Estrogen Receptor (ER) (AID 2283345).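 Also: actives lower the bound radioligand count which means they displace the ER ligand.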 In outline:
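Bovine uterine membranes; tritiated or iodinated radioligand; competitive displacement; 18 h; scintillation read; DMSO negative control; 25 uM duplicates, then concentration series for actives.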

For assay [18], the target named is human Phosphoinositide 3-kinase alpha (PI3Ka), PIK3CA (gene 5290) (UniProt P42336). Description: NVS_ENZ_hPI3Ka: NovaScreen (NVS) Enzymatic Assay for human Phosphoinositide 3-kinase alpha (PI3Ka) (AID 2283196). The essentials: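 Duplicate single-point screen (25 uM), then singleton dose-response (max 50 uM) for compounds meeting the threshold. Cell-free kinase reaction, 1 h; fluorescent mobility-shift readout.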

Inconclusive results are not listed. A structure can be active in one record and inactive in another. Activity calls are given as the source filed them. The calls were made as follows, unless noted: active = hit-call score of the fitted dose curve at least 0.9, where 1 is the maximum; inconclusive = response in the unintended direction; inactive = score below 0.9.

Estrogen receptor (Homo sapiens), sequence (P03372 whole entry, looked up, the tested form may be a part): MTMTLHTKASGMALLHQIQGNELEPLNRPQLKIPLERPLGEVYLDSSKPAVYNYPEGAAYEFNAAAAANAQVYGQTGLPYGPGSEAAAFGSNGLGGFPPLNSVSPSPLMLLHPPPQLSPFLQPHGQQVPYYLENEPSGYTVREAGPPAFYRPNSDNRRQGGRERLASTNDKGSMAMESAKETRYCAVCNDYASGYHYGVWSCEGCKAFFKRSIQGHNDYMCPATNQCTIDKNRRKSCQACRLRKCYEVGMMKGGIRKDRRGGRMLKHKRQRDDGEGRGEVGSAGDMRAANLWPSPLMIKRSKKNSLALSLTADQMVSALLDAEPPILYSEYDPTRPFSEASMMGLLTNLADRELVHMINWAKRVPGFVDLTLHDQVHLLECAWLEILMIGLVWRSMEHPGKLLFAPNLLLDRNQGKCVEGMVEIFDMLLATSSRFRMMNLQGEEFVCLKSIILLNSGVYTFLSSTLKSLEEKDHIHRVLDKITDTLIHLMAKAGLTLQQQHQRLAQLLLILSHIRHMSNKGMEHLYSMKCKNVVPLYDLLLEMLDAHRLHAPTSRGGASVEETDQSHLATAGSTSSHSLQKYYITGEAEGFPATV
bovine Estrogen Receptor (ER), ESR1 (gene 407238), sequence (P49884 whole entry, looked up): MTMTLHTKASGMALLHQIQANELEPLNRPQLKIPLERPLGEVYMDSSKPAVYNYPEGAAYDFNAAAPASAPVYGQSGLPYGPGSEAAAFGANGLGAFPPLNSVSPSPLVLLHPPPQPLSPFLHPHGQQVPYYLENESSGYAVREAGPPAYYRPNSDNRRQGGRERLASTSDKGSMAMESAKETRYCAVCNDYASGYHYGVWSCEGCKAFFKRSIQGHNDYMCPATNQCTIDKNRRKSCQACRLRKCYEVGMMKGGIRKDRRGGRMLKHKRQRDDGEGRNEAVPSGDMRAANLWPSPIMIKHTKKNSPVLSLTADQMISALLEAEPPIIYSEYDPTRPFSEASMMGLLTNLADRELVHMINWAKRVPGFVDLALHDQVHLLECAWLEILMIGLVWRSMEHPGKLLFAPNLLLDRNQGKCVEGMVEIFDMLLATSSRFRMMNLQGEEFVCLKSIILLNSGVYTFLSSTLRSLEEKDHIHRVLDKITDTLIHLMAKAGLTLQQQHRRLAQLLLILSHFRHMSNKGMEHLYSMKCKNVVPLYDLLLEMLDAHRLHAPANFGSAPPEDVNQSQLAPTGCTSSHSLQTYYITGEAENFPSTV
human Dopamine Transporter (DAT), SLC6A3 (gene 6531), sequence (Q01959 whole entry, looked up): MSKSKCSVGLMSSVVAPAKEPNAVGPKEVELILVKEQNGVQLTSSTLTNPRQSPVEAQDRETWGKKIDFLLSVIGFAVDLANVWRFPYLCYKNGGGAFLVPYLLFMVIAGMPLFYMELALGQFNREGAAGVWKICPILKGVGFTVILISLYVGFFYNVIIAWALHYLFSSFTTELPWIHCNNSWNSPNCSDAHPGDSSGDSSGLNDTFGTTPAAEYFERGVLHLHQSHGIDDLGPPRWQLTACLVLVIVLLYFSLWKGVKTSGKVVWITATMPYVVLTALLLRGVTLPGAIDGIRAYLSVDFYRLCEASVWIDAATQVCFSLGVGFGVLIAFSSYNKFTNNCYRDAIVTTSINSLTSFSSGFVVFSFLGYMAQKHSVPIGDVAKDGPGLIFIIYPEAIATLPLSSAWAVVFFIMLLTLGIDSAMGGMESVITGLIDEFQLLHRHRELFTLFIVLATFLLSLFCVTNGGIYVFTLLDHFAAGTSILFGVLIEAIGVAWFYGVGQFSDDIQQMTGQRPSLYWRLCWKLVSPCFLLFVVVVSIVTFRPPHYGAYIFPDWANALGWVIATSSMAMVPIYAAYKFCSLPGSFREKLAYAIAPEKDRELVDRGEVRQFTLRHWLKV
Androgen Receptor/SRC-1 Co-activator, AR (gene 367), sequence (P10275 whole entry, looked up, the tested form may be a part): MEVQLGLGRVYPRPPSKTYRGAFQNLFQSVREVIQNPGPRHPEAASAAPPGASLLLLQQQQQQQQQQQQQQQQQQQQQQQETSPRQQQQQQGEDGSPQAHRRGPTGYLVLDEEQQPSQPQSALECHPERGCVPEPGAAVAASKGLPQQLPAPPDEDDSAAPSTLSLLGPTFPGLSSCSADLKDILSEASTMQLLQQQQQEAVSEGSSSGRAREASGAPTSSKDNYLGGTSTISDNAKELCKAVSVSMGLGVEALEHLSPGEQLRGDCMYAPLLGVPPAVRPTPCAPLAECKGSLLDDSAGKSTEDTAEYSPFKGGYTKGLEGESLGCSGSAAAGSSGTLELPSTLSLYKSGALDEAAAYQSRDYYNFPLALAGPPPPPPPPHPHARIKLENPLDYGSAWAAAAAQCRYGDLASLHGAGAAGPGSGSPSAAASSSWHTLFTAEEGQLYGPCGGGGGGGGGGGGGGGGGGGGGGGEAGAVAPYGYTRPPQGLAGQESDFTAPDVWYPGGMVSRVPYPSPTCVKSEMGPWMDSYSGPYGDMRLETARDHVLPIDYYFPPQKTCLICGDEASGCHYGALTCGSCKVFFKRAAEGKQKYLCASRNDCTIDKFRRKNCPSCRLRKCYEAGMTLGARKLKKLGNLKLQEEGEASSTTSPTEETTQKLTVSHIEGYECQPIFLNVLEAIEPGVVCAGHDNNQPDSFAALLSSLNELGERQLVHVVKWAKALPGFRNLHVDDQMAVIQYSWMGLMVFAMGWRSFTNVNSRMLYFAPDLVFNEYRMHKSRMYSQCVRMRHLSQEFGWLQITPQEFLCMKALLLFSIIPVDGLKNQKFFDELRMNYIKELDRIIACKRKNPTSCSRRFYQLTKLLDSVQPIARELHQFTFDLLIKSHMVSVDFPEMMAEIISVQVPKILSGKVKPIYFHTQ
Nucleoli Translocation, AR (gene 367), sequence (P10275 whole entry, looked up): as the sequence (P10275 whole entry, looked up, the tested form may be a part) above
Agonist Androgen Response Element (ARE), AR (gene 367), sequence (P10275 whole entry, looked up): as the sequence (P10275 whole entry, looked up, the tested form may be a part) above

As for `O=S(=O)(O)OOS(=O)(=O)O`, the call in assay [1] and in [2] was inactive.

`CCOP(=O)(OCC)Oc1ccc([N+](=O)[O-])cc1`: the half-maximal activity concentration (AC50) in the assay on TTR (gene 7276) is 5.87 µM (active).

As to `CNC(=O)Oc1cc(C)c(SC)c(C)c1`, the AC50 was 50 µM (active) in assay [3] and 71.1 µM (active) in assay [5]. Besides, the result in assay [3], in assay [4] and in assay [5] was inactive.

Turning to `CC1(C)[C@H](C(=O)O[C@H](C#N)c2cccc(Oc3ccccc3)c2)[C@@H]1C=C(Br)Br`, the AC50 in assay [6] is 0.134 µM (active); in assay [9] it was 7.41 µM (active); with AR (gene 367), 50 µM (active); in assay [11], 1.62 µM (active). Besides, the call (in assay [6]; in assay [7]; in assay [8]; in [10]; with AR (gene 367)) was inactive.

Turning to `COc1cc(OC)nc(Oc2cccc(Oc3nc(OC)cc(OC)n3)c2C(=O)O)n1`, the call (in assay [7]; in assay [8]; in [10]; with AR (gene 367); in [4]) was inactive.

As for `Nc1ccc(Cl)c(Cl)c1`, the compound was called inactive in assay [1] and in [2]. In the assay on TTR (gene 7276), the half-maximal activity concentration (AC50) is 18.3 µM (active).

As for `O=[N+]([O-])O`, in assay [11], the AC50 is 0.0886 µM (active) and the result was inactive.

As to `Nc1cc(Cl)cc(Cl)c1`, the AC50 in the assay with TTR (gene 7276) is 6.93 µM (active).

Regarding `c1ccc2c(c1)CCCC2`, the call in [12], in [13], in assay [7], in [8], in assay [14] and in assay [10] was inactive. Besides, the compound was classed as inactive (in assay [15]; in assay [16]; with AR (gene 367); in [5]).

Take `CCOP(O)OCC`: the outcome in assay [2] was inactive.

For the compound `O=C1C(Cl)=C(Cl)C(=O)C(Cl)=C1Cl`, the compound was called inactive in [17].

Consider `CCOC(=O)COc1ccc(Cl)cc1Cl`, for which the AC50 with TTR (gene 7276) was 19.4 µM (active).

Consider `Cc1ccc(OP(=O)(Oc2ccc(C)cc2)Oc2ccc(C)cc2)cc1` (tested in a mixture with another compound), for which the AC50 in [11] was 4.2 µM (active).

For `O=[N+]([O-])C=Cc1ccccc1`, in assay [9], the AC50 is 25 µM (active).

Turning to `c1cc(OCC2CO2)ccc1Cc1ccc(OCC2CO2)cc1` (stereo not given), the result in assay [17] was inactive.

In the case of `ClCC(Cl)Cl`, the compound was classed as inactive in assay [18].

As to `Clc1ccc(-c2ccccc2)cc1`, the compound was called inactive in assay [9].

For `COc1cc(OC)c(OC)cc1C=O`, the outcome in assay [17] was inactive.

On to `O=C(NC(=O)c1c(F)cccc1F)Nc1ccc(Oc2ccc(C(F)(F)F)cc2Cl)cc1F`, for which, in assay [1], the compound was called inactive.

With `Cc1ccc(C)c2ccccc12`, the result in [7], in [8], in assay [10], in assay [3], in assay [4] and in assay [5] was inactive. The outcome in assay [1] and in assay [2] was inactive.

`Cc1cc(C)c(C2=C(OC(=O)CC(C)(C)C)C3(CCCC3)OC2=O)c(C)c1`: the result in [12], in assay [13], in [14], in [15], in [16] and in assay [1] was inactive. In addition, in [2], the result was inactive.

`COC(C)(C)CCC[C@H](C)C/C=C/C(C)=C/C(=O)OC(C)C`: the AC50 in assay [6] is 0.992 µM (active). Besides, the compound was classed as inactive in assay [18].

The AC50 is the concentration giving half of the maximal activity seen.
